# Reference: PubChem BioAssay AID2315 (National Center for Advancing Translational Sciences (NCATS), 2010)
# In all, about 290,000 compounds went through this assay and about 27,000 (9.3%) were called active. The full list was thinned out, with actives kept by preference. Unmarked numbers belong to inactive results. No stated cut-off is given here; in the data, active means inhibition mostly above about 28% (no sharp cut-off); inactive means mostly below about 43%.
# Experiment: A qHTS for Small Molecule Inhibitors of Shiga Toxin; further: 0% is about no effect
# Details: Vero cells, Shiga toxin protein synthesis inhibition reporter; at 38.7 µM, stronger effect = higher value
row,SMILES,inhibition
1,CCCc1nc(NCc2ccc3c(c2)OCO3)c2nnn(Cc3ccccc3Cl)c2n1,7.73%
2,CCCCn1c(-c2cccc(C)c2)nc2cc3[nH]c(=O)c(C(C)C)nc3cc21,9.49%
3,OCCNc1nc(Nc2ccc(Cl)c(Cl)c2)nc2ccccc12,29.5%
4,COCC(=O)Nc1c(C(=O)N2CCCC2)oc2ccccc12,3.56%
5,CCCCCCN=C(CC)c1c(O)n(CCCC)c(=O)[nH]c1=O,-8.53%
6,Cc1ccc(S(=O)(=O)N2CC(C)N(S(C)(=O)=O)C2)cc1 (stereo unspecified),-4.24%
7,Cc1cc(C(=O)N/N=C/c2ccc(O)c([N+](=O)[O-])c2)c(C)n1-c1ccc(F)cc1,0% (active)
8,C/C(CC(=O)Nc1ccc(Cl)cc1)=N\NC(=O)C(=O)NCCO,12%
9,Clc1nc(NC2CCCC2)nc(N2CCOCC2)n1,5.65%
10,NS(=O)(=O)c1ccc2nc(NC(=O)C3=COCCO3)sc2c1,31.7% (active)
11,CCCCC(c1nnnn1CS(=O)(=O)c1ccc(C)cc1)N1CCC(C(N)=O)CC1 (stereo unspecified),-8.35%
12,COc1ccc(C(=O)NC(C)c2nccs2)cc1OC1CCN(C(C)C)CC1 (stereo unspecified),-1.47%
13,COc1cc(NS(=O)(=O)c2ccc(NC(=S)NC(=O)c3ccc(Br)cc3)cc2)ncn1,-2.95%
14,O=C(CSc1nnc(-c2cccnc2)n1CCc1ccccc1)NCc1ccccc1,9.64%
15,COc1ccc(C2=NS(=O)(=O)N(C)C(C(=O)N3CCCCC3)=C2)cc1,-2.94%
16,COc1ccc(S(=O)(=O)Nc2ccccc2C(=O)N2CCCC2)cc1C,5.33%
17,C=CCn1c(=NC(=O)c2ccc(S(=O)(=O)N3CCCC3)cc2)sc2cc(NC(C)=O)ccc21,-8.21%
18,COc1ccc2[nH]c(C(=O)Nc3ccccc3Cl)cc2c1,46.8% (active)
19,Cc1onc(C(=O)Nc2ccc3c(c2)OCO3)c1[N+](=O)[O-],62.7% (active)
20,CC(C)(CCl)C(=O)Nc1ccc(Sc2ccc(F)cc2)cc1,83% (active)
21,Cc1nn(Cc2ccccc2Cl)c(Cl)c1C(=O)OC(C(=O)NC(N)=O)C(C)C (stereo unspecified),8.84%

row,SMILES,inhibition
1,Cc1ccc(-n2ncc3c2CC(C)(C)CC3NC(=O)CCc2cnn(C)c2)cc1 (stereo unspecified),-4.16%
2,O=C(Nc1cccc(Cl)c1)OCc1ccccn1,98% (active)
3,COC(=O)c1ccc(NCC(=O)c2ccccc2)cc1,85.2% (active)
4,CCCCCCOc1ccc(OC(=O)c2cccnc2)cc1,37.9%
5,CN(C)/C(=N\OC(=O)c1ccccc1)c1nonc1N,-8.6%
6,COc1cccc2sc(Nc3nc(C)c(C(C)=O)s3)nc12,29.8%
7,CC(C)(C)c1ccccc1NC(=O)CN1C(=O)NC2(CCCC2)C1=O,-11.9%
8,COc1ccc2oc(=O)c(C(=O)N3CCCC3)cc2c1,-3.3%
9,O=C(Nc1ccccc1C(=O)N1CCCCCC1)c1ccccc1Cl,-4.45%
10,Cc1ccc(C)c(C(C)NC(=O)C2CCCO2)c1 (stereo unspecified),-10.5%
11,CS(=O)(=O)c1ccccc1C(=O)Nc1ccc2sccc2c1,-5.25%
12,Cc1c(C(=O)N2CCN(c3ccc(F)cc3)CC2)oc2c1C(=O)CCC2,-4.3%
13,O=C(O)c1cc2c(cc1NC(=O)c1c(F)cccc1Cl)OCCCO2,-14.4%
14,CCCC(C(=O)NC1CCCC1)N(C(=O)Cn1nnc(-c2ccc(C)o2)n1)c1cccc(O)c1 (stereo unspecified),-4.05%
15,CO/N=C/CC(=O)c1ccc(OC)cc1,91.1% (active)
16,O=C1CCN(C(=S)NCCc2ccccc2)CC1,35.2%
17,O=C(CN1CCN(c2ccc(Cl)cc2)CC1)N1CCCC1,-2.98%
18,COc1cccc(C(O)c2nc3ccccc3n2C)c1 (stereo unspecified),-5.57%
19,Cc1cccc(N=C2NN=C(c3c[nH]c4ccccc34)CS2)c1,42.1% (active)
20,CN(C(=O)CCn1c(=S)oc2ccccc21)C1CCCCC1,-6.3%
21,CC(NCC(=O)Nc1cc(Cl)cc(Cl)c1)c1ccccc1 (stereo unspecified),-4.69%

row,SMILES,inhibition
1,COc1ccc(C(=O)Nc2c(N)nc(SCC(=O)Nc3ccc(C(C)=O)cc3)[nH]c2=O)cc1,-1.66%
2,Cc1ccc2nc(N3C(=O)C(O)=C(C(=O)c4ccco4)C3c3cccc(O)c3)sc2c1 (stereo unspecified),71.4% (active)
3,CN(C(=O)c1cccc([N+](=O)[O-])c1)c1ccccc1C(=O)NCc1ccccc1,-10.6%
4,CC1CCN(S(=O)(=O)c2ccc3c(ccn3CC(=O)O)c2)CC1,-22.5%
5,CCOC(=O)CSc1nnc(-c2ccncc2)o1,-2.72%
6,CN(C)CCN(Cc1ccccc1)S(=O)(=O)c1csc(C(N)=O)c1,-1.58%
7,COc1cc2ccccc2cc1C(=O)Nc1nc(C)c(C(C)=O)s1,69.5% (active)
8,Cc1cc(C)n(-c2ccc(NC(=O)C3CCCCN3C(=O)c3cccs3)cc2)n1 (stereo unspecified),11%
9,CCN(CC)CCCNC(=O)c1cc2c(=O)[nH]c3ccc(C)cc3c2s1,-4.39%
10,CS(=O)(=O)c1ccc2nc(NC(=O)C3C4C=CC(C4)C3C(=O)O)sc2c1 (stereo unspecified),14.8%
11,O=C(Nc1ccc(N2CCOCC2)c(Cl)c1)c1ccc(S(=O)(=O)N2CCOCC2)cc1,-13.3%
12,Cc1noc(C)c1COc1ccc2ccc(=O)oc2c1,-4.36%
13,COc1cccc(/C=N/Nc2cc(C)nc(-c3ccccc3O)n2)c1O,38.3% (active)
14,CN(Cc1ccc2nsnc2c1)Cc1nc(Cc2cccc(F)c2)no1,1.39%
15,CCCNC(=O)CCc1c(C)nc2c(c(C)nn2-c2ccccc2)c1C,-16.2%
16,COc1cc(/C=N/NC(=O)c2ccoc2C)ccc1OCCN1CCCCC1,29.5%
17,COc1ccc(Cn2c(=S)[nH]c3cc(C(=O)N4CCCCC4)ccc3c2=O)cc1,-3.58%
18,CC(NC(=O)Nc1cccc([N+](=O)[O-])c1)c1ccc2c(c1)OCO2 (stereo unspecified),6.02%
19,Cc1cc(=O)oc2c(C)c(OCC(=O)NCCc3ccc(S(N)(=O)=O)cc3)ccc12,-5.85%
